MEKK2 WT-MEK5: raises or lowers MEK5 binding to wildtype human MEKK2 PB1 domain. bead flow cytometry, Alexa488-MEK5 binding to MEKK2 WT; actives lie on both sides. binding response (% of control), % at 10 µM. Q9Y2U5. 290,000 compounds, 1.1% hits; in the data active = binding response below about 67% or above about 130%
B2AR ag: human beta-2 adrenergic receptor agonism by FAP; Am2.2-beta2AR cells, FAP receptor internalization, flow cytometry; AID 504454; response, % (concentration not given with the values); 340,000 compounds, 0.43% hits;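 active = response above a set limit, near 3 SD of response in nonfluorescent compounds, cut at about 42% in these data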
Target sequence (P07550 whole entry, looked up): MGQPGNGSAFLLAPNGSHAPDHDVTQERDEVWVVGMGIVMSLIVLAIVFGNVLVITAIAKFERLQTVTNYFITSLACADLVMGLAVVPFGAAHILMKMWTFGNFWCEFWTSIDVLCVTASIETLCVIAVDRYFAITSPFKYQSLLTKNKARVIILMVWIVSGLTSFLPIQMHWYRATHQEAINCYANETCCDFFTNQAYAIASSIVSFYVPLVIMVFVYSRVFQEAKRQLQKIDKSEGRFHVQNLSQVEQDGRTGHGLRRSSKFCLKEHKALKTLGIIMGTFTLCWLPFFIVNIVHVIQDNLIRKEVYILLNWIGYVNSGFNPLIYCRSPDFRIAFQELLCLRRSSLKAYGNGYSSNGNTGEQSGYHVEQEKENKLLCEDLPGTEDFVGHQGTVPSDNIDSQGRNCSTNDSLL
MEKK3 PB1 HTS: modulators (inhibitors or enhancers) of MEK5 binding to human MEKK3 PB1 domain | bead-based flow cytometry, Alexa488-MEK5 binding to MEKK3; actives lie on both sides; 0 = blocked by unlabeled MEK5, 100 = vehicle | binding response (% of control), % at 10 µM | 290,000 compounds, 1.4% hits;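 active = binding response more than 3 SD above or below the average of its plate-row segment, actives on both sides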;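 note: Alexa488 bead fluorescence after subtracting the streptavidin-only scavenger bead signal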
MEKK2mut PB1 HTS: signal of MEK5 binding to mutant human MEKK2 PB1 domain; 290,000 compounds, 0.35% hits; percent response, % at 10 µM; AID 1530; bead flow cytometry, Alexa488-MEK5 binding to MEKK2 mutant; in the data active = percent response above about 24%, passing the limit was not always enough
GRK2 inh: human GRK2 inhibition via aptamer displacement. bead flow cytometry, FAM-aptamer displacement from GRK2. inhibition of aptamer binding, % at 10 µM. 330,000 compounds, 0.59% hits. AID 488847;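 active = inhibition of aptamer binding above 40%, roughly 3 SD of noise, on plates passing a quality check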;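 note: median bead fluorescence of bound FAM aptamer so fluorescent compounds give negative values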
MEKK2wt confirm: raises or lowers MEK5 binding to wildtype human MEKK2, retest; shares compounds with MEKK3 PB1 HTS; bead flow cytometry, Alexa488-MEK5 binding to MEKK2 WT; actives lie on both sides; binding response (% of control), % at 10 µM; 5,900 compounds, 2.4% hits; AID 1892; in the data active = binding response below about 16% or above about 210%; inactive = in between
MEKK2mut confirm: signal of MEK5 binding to mutant human MEKK2, retest. shares compounds with MEKK3 PB1 HTS. bead flow cytometry, Alexa488-MEK5 binding to MEKK2 mutant. percent response, % at 10 µM. 5,900 compounds, 2% hits. AID 1893; in the data active = percent response mostly above about 71%, no sharp cut-off; inactive = mostly below about 38%;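 note: higher means compound restores mutant binding toward wildtype level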
MEKK3-MEK5 inh: confirmation of inhibitors of MEK5 binding to human MEKK3; shares compounds with MEKK3 PB1 HTS; bead flow cytometry, Alexa488-MEK5 binding to MEKK3; active compounds read low; binding response (% of control), % at 10 µM; 5,900 compounds, 1.8% hits; AID 1894;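 active = binding response below 72% of control, or above a set upper limit, though filed actives all read lower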;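 note: 100% = DMSO only wells and 0% = binding blocked by excess unlabeled MEK5; lower values mean stronger disruption of MEK5 binding to MEKK3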
An asterisk follows results filed as active; . = not tested or not shown; ! = a repeat was not active; [ ] = another dose, or the depositor's remark. Compounds with a hit are over-represented: about 2.9% of the library has one in this group of screens.

SMILES | MEKK2 WT-MEK5 | B2AR ag | MEKK3 PB1 HTS | MEKK2mut PB1 HTS | GRK2 inh | MEKK2wt confirm | MEKK2mut confirm | MEKK3-MEK5 inh
CCOC(=O)C(=CNc1ccc(NC2=NCC(C)S2)cc1)C(=O)OCC (configuration not stated) | 112.0 | -5.8 | 138.0* | 1.0 | 0.0 | 110.0 | 5.0 | 101.0
O=C(CCn1nc(-c2ccc(Cl)cc2)ccc1=O)NCCCN1CCCCCC1 | 193.0* | 0.9 | 110.0 | 50.0* | 0.0 | 191.0 | 47.0 | 109.0
CCN(CC)CCOC(=O)c1ccc(N/C=C(/C#N)c2nc(-c3ccc4c(c3)OCO4)cs2)cc1 | 58.0*[inhibitor] | 5.4 | 22.0*[inhibitor] | 4.0 | 8.0 | 101.0 | -20.0 | 39.0*
CC1(C)CC(O)C(C(O)c2cccc([N+](=O)[O-])c2)C(C)(C)N1 (configuration not stated) | 111.0 | 3.8 | 148.0* | 1.0 | 3.0 | 99.0 | 5.0 | 103.0
CSCCC(NC(=O)COc1ccccc1)C(=O)N(C)Cc1ccc(Cl)cc1Cl (configuration not stated) | . | -5.7 | . | . | 0.0 | . | . | .
O=C(CSC1=Nc2ccccc2C2=NC(c3ccccc3)C(=O)N12)NC1CCCCC1 (configuration not stated) | 125.0 | 12.4 | 124.0* | 6.0 | 0.0 | 101.0 | 2.0 | 103.0
CCOc1ccc(C2/C(=C(\O)c3ccc(OC)c(OC)c3)C(=O)C(=O)N2c2cc(C)on2)cc1OC (configuration not stated) | 111.0 | 1.0 | 104.0 | 12.0 | 0.0 | . | . | .
COc1ccccc1CNC(=S)Nc1ccc2nc(N3CCN(C)CC3)cc(C)c2c1 | 138.0* | 10.8 | 105.0 | 22.0 | 0.0 | 141.0 | 9.0 | 101.0
CC(C)C[C@H](N)c1cn([C@@H](Cc2cc3ccccc3[nH]2)C(=O)N2CCNCC2)nn1 | 147.0* | -4.7 | 106.0 | 32.0 | 0.0 | 136.0 | 53.0 | 106.0
CCOc1cc(CNC(C)(C)CO)cc(Br)c1OCc1ccc(Cl)cc1Cl | 262.0* | 34.0 | 117.0 | 75.0* | 0.0 | 202.0 | 67.0 | 116.0
Cn1c(CNC(=O)c2ccco2)nnc1SCC(=O)N1CCN(c2ccccc2F)CC1 | 100.0 | -4.1 | 102.0 | -6.0 | 2.0 | . | . | .
CC1=C[C@@H](C)[C@@H](c2ccccc2)OC1=O | 88.0 | -3.7 | 78.0*[inhibitor] | -6.0 | 2.0 | 102.0 | 14.0 | 105.0
CCOC(=O)c1sc2ccccc2c1NC(=O)c1coc2ccccc2c1=O | 96.0 | -3.4 | 139.0* | -1.0 | 3.0 | 101.0 | -1.0 | 102.0
CN1CCN(CCC(=O)Nc2ccccc2)CC1 | 91.0 | -1.9 | 91.0 | 10.0 | 0.0 | . | . | .
CCCn1nnc(NC(=O)c2sc3ccccc3c2Cl)n1 | 81.0 | -1.7 | 74.0*[inhibitor] | -14.0 | 1.0 | 104.0 | 9.0 | 103.0
COc1ccc(-c2csc(Nc3ccc(C)cn3)n2)cc1OC | 142.0 | -0.6 | 143.0* | 8.0 | 0.0 | 111.0 | 1.0 | 101.0
COc1ccc(S(=O)(=O)n2c(CCN3CCOCC3)nc3ccccc32)cc1 | 113.0 | 4.4 | 107.0 | 4.0 | 0.0 | . | . | .
COc1cc2c(C(=O)NCCN(C)C)cn(CC(C)C)c(=O)c2cc1OC | 102.0 | -9.5 | 103.0 | 1.0 | 3.0 | . | . | .
COc1cc([N+](=O)[O-])cc2sc(NC(=O)c3c(F)cccc3F)nc12 | 94.0 | 1.9 | 102.0 | -7.0 | 4.0 | . | . | .
Cc1cc(NC(=O)CSc2ccc3nnc(CCNC(=O)c4ccccc4)n3n2)no1 | 101.0 | -6.8 | 102.0 | 1.0 | 3.0 | . | . | .
COc1nnc(-c2ccc(C(=O)N3C[C@@H]4C[C@H](C3)c3cccc(=O)n3C4)cc2)c2ccccc12 | 105.0 | 4.4 | 99.0 | 4.0 | . | . | . | .
O=[N+]([O-])c1cc2c(cc1/C=N/NS(=O)(=O)c1ccc(Br)cc1)OCO2 | 95.0 | 6.2 | 102.0 | -5.0 | 0.0 | . | . | .
N#Cc1c(-c2ccc3c(c2)OCO3)csc1N | 116.0 | 15.4 | 123.0* | 6.0 | 2.0 | 105.0 | 4.0 | 105.0
O=C(O)C1CC=CCC1C(=O)NCc1ccccc1 (configuration not stated) | 99.0 | -0.6 | 102.0 | 5.0 | 4.0 | . | . | .
CCN(c1ccccc1)S(=O)(=O)c1cc(NC(=O)Nc2ccccc2C#N)ccc1Cl | 108.0 | -18.5 | 133.0* | 0.0 | 0.0 | 106.0 | 3.0 | 102.0
SMILES | MEKK2 WT-MEK5 | B2AR ag | MEKK3 PB1 HTS | MEKK2mut PB1 HTS | GRK2 inh | MEKK2wt confirm | MEKK2mut confirm | MEKK3-MEK5 inh
Cc1ccc2sc(N(CCCN(C)C)C(=O)c3nc4ccccc4s3)nc2c1C | 144.0* | -1.8 | 103.0 | 33.0 | 0.0 | 196.0 | 63.0 | 111.0
O=C(c1ccccc1)N1CCN(CC(O)Cn2ccc3ccccc32)CC1 (configuration not stated) | 119.0 | 1.9 | 118.0 | 23.0 | 1.0 | . | . | .
CC(=O)N1CCN(C(=O)CN2C(=O)NC(C)(c3ccc4ccccc4c3)C2=O)CC1 (configuration not stated) | . | -0.5 | . | . | 0.0 | . | . | .
NC1=NC[C@H](Cc2ccc(O)cc2)N1CCCCC1CCCCC1 | 184.0*[inhibitor] | -7.9 | 112.0 | 20.0 | 0.0 | 127.0 | 40.0 | 106.0
O=C(Nc1nncs1)c1ccc(S(=O)(=O)c2ccccc2)cc1 | 119.0 | 12.5 | 123.0* | 6.0 | 2.0 | 105.0 | 0.0 | 107.0
COc1ccc(CCNC(=S)Nc2ccc(C(C)C)cc2)cc1 | 115.0 | 3.6 | 134.0* | 25.0 | 2.0 | 101.0 | -4.0 | 96.0
COC(=O)CCCC1=CC2=C(c3ccccc3)C(=O)C(C)(OC(=O)C3CCCC3)C(=O)C2=CN1C(CO)CO (configuration not stated) | 93.0 | 3.7 | 95.0 | 5.0 | 12.0 | . | . | .
O=C(CCCN1C(=O)c2ccccc2C1=O)Nc1nnc(C2CC2)s1 | 98.0 | 9.3 | 97.0 | -2.0 | 0.0 | . | . | .
Cc1cc(OCCN2CCC(Cc3ccccc3)CC2)ccc1[N+](=O)[O-] | 131.0 | 18.4 | 104.0 | 7.0 | 0.0 | . | . | .
CN1CCN(S(=O)(=O)c2ccc(NC(=O)Cc3ccc([N+](=O)[O-])cc3)cc2)CC1 | 111.0 | -9.6 | 104.0 | 13.0 | 0.0 | . | . | .
COc1ccc(Nc2nc(N3CCCC3)c3ccccc3n2)cc1 | 185.0* | 18.5 | 107.0 | 45.0* | 0.0 | 159.0 | 44.0 | 109.0
Cc1ccc(S(=O)(=O)N2CCN(S(=O)(=O)N3CCCCC3)CC2)c(C)c1 | -3.0*[inhibitor] | -4.0 | 1.0*[inhibitor] | -20.0 | 1.0 | 98.0 | 0.0 | 100.0
CN(C(=O)c1ccc(NC(=O)Cc2ccc(NC(=O)C3CCN(C(=O)C4CCCC4)CC3)cc2)cc1)C1CC1 | . | -2.3 | . | . | 0.0 | . | . | .
CC(=O)NS(=O)(=O)c1ccc(N=c2ssc3c2-c2cc(C)ccc2NC3(C)C)cc1 | 97.0 | 14.2 | 129.0* | 0.0 | 3.0 | 90.0 | -7.0 | 96.0
Cc1cccc(N2CCN(S(=O)(=O)c3ccc4c(c3)CCCN4C(=O)C3CCC3)CC2C)c1 (configuration not stated) | 98.0 | -9.2 | 103.0 | 0.0 | 4.0 | . | . | .
NC(N)=N/N=C/c1c(Cl)cccc1Cl | 51.0 | 1.3 | 44.0*![inhibitor] | -13.0 | 0.0 | 102.0 | -4.0 | 100.0

Screening results (PubChem BioAssay)
